Assay results published in the supplement of paper PMC10849652.
About 7,900 targets were measured; listed, in parts, are those with a hit and a random draw of the rest. About 0.6% of all pairs of compound and target were hits.

Assays:
Assay in all cases: log2 fold change, soluble protein after heating vs DMSO (PISA); higher = thermal stabilisation; K562 cells, 10 uM, 30 min; active = over 0.2 and 3.5 SD of the protein, either way, in both replicates (recomputed)
[1] = compound: C1=CC=C(C=C1)[C@H](COC2=CC3=C(C=C2)NC(=O)N3)NC(=O)C4=CC=CN(C4=O)CC5=CC(=C(C=C5)F)F
Procedure, shortened: (§1)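 K562 cells at 2×10^6 cells/mL were exposed to 10 μM compound for 30 min, then aliquots were heated for 3 min across 48°C-58°C, pooled, and extracted in PBS containing 0.5% NP-40 at 4°C. The supernatant after 21,000xg for 90 min was taken as soluble protein and measured by TMTpro 16plex LC-MS/MS with channel sums equalised. Thermal stability is reported relative to control samples, with values from duplicates. Fold changes are given on a log2 scale.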

[2] = compound: CC1=C(SC2=C1C(=N[C@H](C3=NN=C(N32)C)CC(=O)N)C4=CC=C(C=C4)Cl)C
Procedure, shortened: as §1

[3] = compound: CC1=C2C(=CC=C1)N=C(N(C2=O)C3=CC=CC=C3C)CN4C=NC5=C(N=CN=C54)N
Procedure, shortened: as §1

[4] = compound: Cc1sc2c(c1C)C(c1ccc(Cl)cc1)=N[C@@H](CC(=O)OC(C)(C)C)c1nnc(C)n1-2
Procedure, shortened: as §1

[5] = compound: c1ccc([C@@H]2C[C@H]2NC2CCNCC2)cc1
Procedure, shortened: as §1

Measured: log2 fold change

PHF5A (UniProt Q7RTV0)
Chain of UniProt Q7RTV0 (Q7RTV0 whole entry, looked up): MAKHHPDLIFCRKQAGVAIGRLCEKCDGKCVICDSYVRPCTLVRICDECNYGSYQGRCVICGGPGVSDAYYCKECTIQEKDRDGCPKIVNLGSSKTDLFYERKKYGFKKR
inactive: [1] 0.048 | [2] -0.024 | [3] 0.018 | [4] 0.002 | [5] 0.018

PTPA (UniProt Q15257)
Chain of UniProt Q15257 (Q15257 whole entry, looked up): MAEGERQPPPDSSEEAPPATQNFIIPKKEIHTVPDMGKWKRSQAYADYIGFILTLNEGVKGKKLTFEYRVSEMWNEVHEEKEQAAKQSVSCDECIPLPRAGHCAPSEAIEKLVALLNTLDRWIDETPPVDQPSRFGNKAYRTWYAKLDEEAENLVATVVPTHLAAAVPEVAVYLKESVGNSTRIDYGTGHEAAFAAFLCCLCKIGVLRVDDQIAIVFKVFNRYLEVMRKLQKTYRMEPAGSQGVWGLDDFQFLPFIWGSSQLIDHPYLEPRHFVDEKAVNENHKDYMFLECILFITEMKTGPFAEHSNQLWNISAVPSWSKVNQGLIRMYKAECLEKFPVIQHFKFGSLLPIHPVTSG
inactive: [1] -0.013 | [2] 0.021 | [3] 0.005 | [4] -0.041 | [5] -0.003

PCBP2 (UniProt F8VRH0)
inactive: [1] -0.033 | [2] -0.18 | [3] -0.013 | [4] 0.085 | [5] 0.026

PTMA (UniProt P06454)
Chain of UniProt P06454 (P06454 whole entry, looked up): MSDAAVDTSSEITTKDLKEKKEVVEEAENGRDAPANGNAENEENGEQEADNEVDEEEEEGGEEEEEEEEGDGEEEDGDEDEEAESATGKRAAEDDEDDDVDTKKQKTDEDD
inactive: [1] 0.029 | [2] 0.017 | [3] -0.105 | [4] -0.166 | [5] -0.009

PFDN1 (UniProt O60925)
Chain of UniProt O60925 (O60925 whole entry, looked up): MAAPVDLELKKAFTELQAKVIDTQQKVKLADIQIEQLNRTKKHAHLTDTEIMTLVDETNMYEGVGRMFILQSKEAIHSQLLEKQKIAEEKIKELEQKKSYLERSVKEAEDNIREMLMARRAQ
inactive: [1] -0.102 | [2] 0.155 | [3] 0.061 | [4] -0.171 | [5] -0.061

PTTG1IP (UniProt P53801)
Chain of UniProt P53801 (P53801 whole entry, looked up): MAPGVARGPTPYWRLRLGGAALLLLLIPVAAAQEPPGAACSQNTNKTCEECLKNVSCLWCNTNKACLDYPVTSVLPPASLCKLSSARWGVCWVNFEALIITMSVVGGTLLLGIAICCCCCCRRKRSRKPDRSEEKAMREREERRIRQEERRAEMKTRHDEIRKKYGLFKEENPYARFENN
inactive: [1] 0.149 | [2] -0.055 | [3] -0.134 | [4] 0.04 | [5] 0.084

PITRM1 isoform 2 (UniProt Q5JRX3)
Chain of UniProt Q5JRX3 (Q5JRX3 whole entry, looked up): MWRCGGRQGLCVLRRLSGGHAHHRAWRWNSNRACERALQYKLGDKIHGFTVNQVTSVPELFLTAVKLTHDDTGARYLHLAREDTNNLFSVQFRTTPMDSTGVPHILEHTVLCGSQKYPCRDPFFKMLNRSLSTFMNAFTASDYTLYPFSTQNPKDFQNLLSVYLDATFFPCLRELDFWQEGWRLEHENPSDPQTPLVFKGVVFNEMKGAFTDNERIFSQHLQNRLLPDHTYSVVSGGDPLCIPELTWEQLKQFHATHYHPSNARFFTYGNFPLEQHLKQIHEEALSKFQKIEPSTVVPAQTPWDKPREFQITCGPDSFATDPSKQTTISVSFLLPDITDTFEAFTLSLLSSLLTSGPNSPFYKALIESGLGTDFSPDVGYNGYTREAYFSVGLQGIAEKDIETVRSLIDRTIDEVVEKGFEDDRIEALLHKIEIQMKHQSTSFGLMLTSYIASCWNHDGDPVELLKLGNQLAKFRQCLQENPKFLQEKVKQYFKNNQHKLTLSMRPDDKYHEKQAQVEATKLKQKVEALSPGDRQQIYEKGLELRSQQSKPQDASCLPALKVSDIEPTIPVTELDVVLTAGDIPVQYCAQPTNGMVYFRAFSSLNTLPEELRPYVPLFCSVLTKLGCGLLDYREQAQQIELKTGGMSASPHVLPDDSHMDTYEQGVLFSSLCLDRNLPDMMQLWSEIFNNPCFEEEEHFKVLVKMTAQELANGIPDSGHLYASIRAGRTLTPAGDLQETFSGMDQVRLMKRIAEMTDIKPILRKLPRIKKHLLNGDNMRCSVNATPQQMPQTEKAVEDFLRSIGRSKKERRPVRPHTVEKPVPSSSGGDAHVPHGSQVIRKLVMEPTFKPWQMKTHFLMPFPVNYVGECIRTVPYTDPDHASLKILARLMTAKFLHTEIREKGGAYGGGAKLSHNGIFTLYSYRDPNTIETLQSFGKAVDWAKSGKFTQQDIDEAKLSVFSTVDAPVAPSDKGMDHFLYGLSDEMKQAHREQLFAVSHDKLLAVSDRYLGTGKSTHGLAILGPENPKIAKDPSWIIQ
inactive: [1] 0.064 | [2] -0.08 | [3] 0.048 | [4] -0.083 | [5] 0

PIP4P2 (UniProt Q8N4L2)
Chain of UniProt Q8N4L2 (Q8N4L2 whole entry, looked up): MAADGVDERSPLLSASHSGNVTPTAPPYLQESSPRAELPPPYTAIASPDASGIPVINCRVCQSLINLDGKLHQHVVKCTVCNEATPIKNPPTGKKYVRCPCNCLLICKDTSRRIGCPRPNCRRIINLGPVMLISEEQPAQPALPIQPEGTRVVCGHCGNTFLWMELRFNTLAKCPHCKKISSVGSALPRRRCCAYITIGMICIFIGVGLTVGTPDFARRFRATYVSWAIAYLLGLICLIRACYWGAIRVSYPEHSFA
inactive: [1] 0.045 | [2] 0.048 | [3] -0.066 | [4] -0.017 | [5] -0.018

PI4K2B (UniProt Q8TCG2)
Chain of UniProt Q8TCG2 (Q8TCG2 whole entry, looked up): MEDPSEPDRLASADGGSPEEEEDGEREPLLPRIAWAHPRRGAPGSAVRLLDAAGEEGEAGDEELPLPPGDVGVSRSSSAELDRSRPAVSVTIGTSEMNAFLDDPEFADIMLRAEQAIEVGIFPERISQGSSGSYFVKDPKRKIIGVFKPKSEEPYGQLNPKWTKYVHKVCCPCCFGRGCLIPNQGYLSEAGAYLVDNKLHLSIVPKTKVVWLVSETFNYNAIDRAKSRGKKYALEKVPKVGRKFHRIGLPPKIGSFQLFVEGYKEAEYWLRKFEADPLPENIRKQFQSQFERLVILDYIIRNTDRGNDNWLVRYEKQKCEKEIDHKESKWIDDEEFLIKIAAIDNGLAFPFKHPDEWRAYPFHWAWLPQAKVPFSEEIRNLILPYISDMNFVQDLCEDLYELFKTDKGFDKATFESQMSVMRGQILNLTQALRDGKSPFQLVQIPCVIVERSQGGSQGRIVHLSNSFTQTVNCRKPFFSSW
inactive: [1] 0.007 | [2] 0.031 | [3] 0.065 | [4] 0.024 | [5] -0.041
